PubChem BioAssay (NCI)
About 83,000 compounds went through this panel and 20% of them were active in at least one assay; those are over-represented in the sample as a whole.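 Method: cells in 96-well plates; compound added at one concentration; 48 h incubation; percent growth measured; values under 10 scored active.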 Values without a mark were called inactive. Active and inactive are the calls of the source.

Experiments:
Test in all cases: NCI-60 one-dose screen, 48 h (100 = growth as untreated, 0 = no growth, -100 = all killed)
Settings in all cases: 10 µM unless noted
DU-145 prostate = tested on: DU-145 prostate
K-562 leukemia = tested on: K-562 leukemia
MALME-3M melanoma = tested on: MALME-3M melanoma
MDA-MB-231 breast = tested on: MDA-MB-231 breast
RXF 393 renal = tested on: RXF 393 renal
SF-268 CNS = tested on: SF-268 CNS
SF-295 CNS = tested on: SF-295 CNS
SF-539 CNS = tested on: SF-539 CNS
UACC-257 melanoma = tested on: UACC-257 melanoma
M14 melanoma = tested on: M14 melanoma
HCT-15 colon = tested on: HCT-15 colon
HT29 colon = tested on: HT29 colon
SNB-75 CNS = tested on: SNB-75 CNS
SNB-19 CNS = tested on: SNB-19 CNS
U251 CNS = tested on: U251 CNS
PC-3 prostate = tested on: PC-3 prostate
SK-MEL-5 melanoma = tested on: SK-MEL-5 melanoma
UACC-62 melanoma = tested on: UACC-62 melanoma
LOX IMVI melanoma = tested on: LOX IMVI melanoma
SK-MEL-28 melanoma = tested on: SK-MEL-28 melanoma

SMILES	growth (DU-145 prostate)	growth (K-562 leukemia)	growth (MALME-3M melanoma)	growth (MDA-MB-231 breast)	growth (RXF 393 renal)	growth (SF-268 CNS)	growth (SF-295 CNS)	growth (SF-539 CNS)	growth (UACC-257 melanoma)	growth (M14 melanoma)	growth (HCT-15 colon)	growth (HT29 colon)	growth (SNB-75 CNS)	growth (SNB-19 CNS)	growth (U251 CNS)	growth (PC-3 prostate)	growth (SK-MEL-5 melanoma)	growth (UACC-62 melanoma)	growth (LOX IMVI melanoma)	growth (SK-MEL-28 melanoma)
Cc1ccc(C(=O)Nc2ccc(CNCCN3CCOCC3)c(C(F)(F)F)c2)cc1C#Cc1cnc2cccnn12	33.5%	5.07% (active)	-44.6% (active)	-18.5% (active)	-54.2% (active)	15.6%	-24.7% (active)	-69.3% (active)	-45.3% (active)	-7.89% (active)	7.26% (active)	2.36% (active)	-18% (active)	36.6%	6.06% (active)	19.3%	-85.9% (active)	15.1%	-85.6% (active)	-6.46% (active)
O=C(Nc1ccc(N=Cc2c(O)[nH]c3ccccc23)cc1)Nc1ccc(S(=O)(=O)Nc2ncccn2)cc1	110%	98%	112%	107%	122%	109%	101%	105%	103%	104%	97.4%	104%	99%	101%	103%	94.1%	100%	103%	101%	120%
COc1cc(OC)cc(-c2cc(-c3c[nH]c4ccccc34)nc(-c3c[nH]c4ccccc34)c2C#N)c1	101%	93.2%	108%	101%	108%	100%	101%	94.2%	112%	95%	102%	108%	87.6%	96.6%	100%	93.6%	98.5%	93.6%	82.7%	101%
C/C(=C(/C)C1CC1CCNC1CCC(NC(=O)OC(C)(C)C)CC1)c1ccccc1 (stereo not given)	84.6%	0.99% (active)	36.6%	72.9%	42.7%	84.7%	77.8%	63.5%	55.4%	21.3%	42.6%	11.9%	60.1%	91.3%	61.3%	63.8%	45.7%	83.1%	10.2%	35.5%
O=S(=O)(NCCCNc1nccc(-c2[nH]c(-c3ccccc3)nc2-c2ccc(F)c(O)c2)n1)c1ccccc1	113%	60.6%	-4.84% (active)	81.7%	121%	90.7%	96.9%	105%	22.4%	27.8%	101%	98.1%	79.5%	110%	114%	88.2%	59.9%	19.6%	83.7%	33.8%
O=C1[C@@H]2Cc3c([nH]c4ccccc34)[C@H](c3ccc(Br)cc3)N2C(=O)CN1C1CCN(Cc2c(Cl)cccc2Cl)CC1	96.3%	74.2%	107%	89%	120%	81.3%	100%	105%	102%	92.8%	89.4%	84.4%	66.3%	92.2%	96.9%	80%	95.6%	78.3%	91.7%	111%
O=C(/C=C/c1ccc(Cl)c(Cl)c1)Nc1ncc(Cc2ccc(Cl)c(Cl)c2)s1	49.5%	15.3%	79.8%	97.1%	104%	61.4%	7.58% (active)	60.5%	40.9%	-27.4% (active)	29%	36.2%	95.5%	74%	58.2%	45.3%	51.4%	10.3%	23.3%	48.5%
NC(=S)n1c(=O)n(-c2cccc(C(F)(F)F)c2)c(=O)c2cc(-c3ccc(F)cc3F)ccc21	24.5%	8.79% (active)	-17.5% (active)	-11.3% (active)	0.891% (active)	13.3%	-12% (active)	17.2%	-7.03% (active)	14.5%	9.27% (active)	37.4%	-24.9% (active)	15.6%	9.68% (active)	0.986% (active)	-57.3% (active)	-3.3% (active)	-46.5% (active)	23%
Cc1ccc(Nc2nc(SC(C)C)nc(-c3ccccc3)c2C#N)cc1	104%	103%	75.3%	82.1%	84.1%	82%	93.9%	84.3%	113%	116%	95.1%	101%	91.1%	97.1%	103%	99.9%	83.5%	95.5%	96.4%	96.8%
COc1cc2oc(-c3cccc(NC(=O)[C@@H](N)C(C)C)c3)cc(=O)c2c(OC)c1OC	105%	105%	110%	99.2%	107%	107%	96.7%	95.9%	108%	111%	97.9%	107%	124%	95.4%	92.3%	106%	99.1%	91.3%	94.4%	111%
CCOC(=O)C(=O)Nc1ccc2c(ccn2C(=O)c2cccc(F)c2)c1	67.7%	101%	102%	107%	104%	99%	92%	91.5%	99.1%	95.3%	95.8%	101%	74.3%	91.6%	105%	99.6%	96.3%	93.5%	96.3%	99.1%
CC1(C)CC[C@]23CC[C@]4(C)[C@H](CC[C@@H]5[C@@]6(C)CC[C@H](N)C(C)(C)[C@@H]6CC[C@]54C)[C@H]2[C@H]1OC3	-25.2% (active)	-31.2% (active)	109%	30.1%	38.1%	80.9%	78%	74.1%	98.9%	82.8%	-52.2% (active)	20.2%	99.5%	47.3%	-47.9% (active)	69.6%	87.7%	94.6%	-74.2% (active)	103%
O=C(N/N=C/c1cc2ccccc2nc1Cl)c1cc(-c2nc3ccccc3[nH]2)nc2ccccc12	87.7%	83.6%	124%	99%	96.2%	87.8%	89.7%	103%	118%	109%	82.9%	90.3%	83.2%	95.3%	92.2%	81.6%	81.9%	75.1%	88.9%	99.2%
CNCCN(C)c1ccc(Nc2cc(NC3CC3)n3ncc(C#N)c3n2)cc1NC(C)=O	17.5%	10.7%	-5.08% (active)	-6.44% (active)	-24.5% (active)	7.24% (active)	12%	6.65% (active)	8.4% (active)	-20.6% (active)	9.77% (active)	16.4%	-24.3% (active)	10.1%	5.12% (active)	10.7%	-1.54% (active)	-24.9% (active)	-25.7% (active)	13%
Oc1[nH]c2ccc(Cl)cc2c1N=Nc1nc(N=Nc2c(O)[nH]c3ccc(Cl)cc23)nc(N2CCOCC2)n1	88.4%	32.9%	56.4%	36.3%	13.7%	49.1%	45.7%	16%	82%	77.5%	91.6%	91.1%	-0.671% (active)	-9.43% (active)	3.81% (active)	56.1%	46.1%	51.6%	23.2%	55%
